From PubChem
LAP4-GFP MLPCN: modulators of TOR pathway LAP4-GFP in S. cerevisiae | AID 2023 | S. cerevisiae LAP4-GFP multiplex, flow cytometry GFP, 3 h; median GFP as percent of DMSO wells | actives 0.34% (n = 320,000) | GFP response vs DMSO, % at 10 µM;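 active = GFP response vs DMSO above a set limit, about the screen mean plus 3 SD, cut at about 150% in these data; inconclusive = under 70 cell events counted for the yeast strain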
CIT2 TOR yeast: alters CIT2-GFP fluorescence in TOR pathway yeast screen. AID 2029. actives 0.065% (n = 320,000). S. cerevisiae CIT2-GFP strain, flow cytometry, 3 h; 100 means same as DMSO wells. GFP response vs DMSO, % at 10 µM;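 active = GFP response relative to DMSO above a set limit, near the screen mean plus 3 SD, cut at about 150% in these data; inconclusive = Fewer than 70 cells measured for a yeast strain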;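 also: ratio of well median GFP fluorescence to mean of DMSO wells on the plate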
AGP1-GFP MLPCN: yeast TOR pathway AGP1-GFP modulation | S. cerevisiae AGP1-GFP multiplex flow cytometry, 3 h; GFP as percent of DMSO wells | GFP response vs DMSO, % at 10 µM | actives 0.02% (n = 320,000);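 active = GFP response relative to DMSO above a set limit, near screen average plus 3 SD, cut at about 150% in these data; inconclusive = fewer than 70 cells counted for the yeast strain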;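 also: median GFP channel fluorescence of the gated AGP1 strain per well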
RPL19A TOR yeast: yeast TOR pathway RPL19A-GFP modulation; percent response vs DMSO, % at 10 µM; S. cerevisiae RPL19A-GFP strain, flow cytometry, 3 h; hits give low values; AID 2025; actives 0.3% (n = 330,000);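 active = percent response vs DMSO below 50%; inconclusive = fewer than 70 events counted for the yeast strain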;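 also: median channel GFP fluorescence of the barcoded RPL19A-GFP strain; ratio of sample median GFP to plate DMSO average so 100% = DMSO; lower means less RPL19A-GFP as with rapamycin TOR inhibition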
Myeloid diff 2: compounds promoting myeloid differentiation; ER-HoxA9 myeloid progenitors, lysozyme-GFP differentiation, flow cytometry; calls only at 10 µM; actives 1% (n = 360,000);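 active = normalized GFP-positive differentiation at or above the plate's own cutoff, the solvent-only control mean plus 3 SD; inconclusive = no clear call, values can overlap the other calls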;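 also: cells exposed to compound for four days before flow analysis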
MEP2 TOR yeast: modulators of TOR pathway MEP2-GFP in S. cerevisiae. S. cerevisiae MEP2-GFP strain, flow cytometry GFP, 3 h; 100% = DMSO control level. GFP response vs DMSO, % at 10 µM. actives 0.51% (n = 330,000). AID 2016;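 active = GFP response versus DMSO above a set limit, roughly screen mean plus 3 SD, cut at about 180% in these data; inconclusive = fewer than 70 cells counted for a yeast strain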;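 also: median GFP fluorescence of the barcode-gated MEP2-GFP cells per well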
An asterisk follows results filed as active; i = inactive; ? = inconclusive; / = no result shown; + = active, no number; [ ] = dose if it differs, or a comment. Sampled rows, rich in hits. Any-hit rate of the full collection: about 1.8%.

SMILES | LAP4-GFP MLPCN | CIT2 TOR yeast | AGP1-GFP MLPCN | RPL19A TOR yeast | Myeloid diff 2 | MEP2 TOR yeast
O=C(O)c1ccc(N2C(=O)/C(=C/c3ccc(-c4ccc([N+](=O)[O-])cc4)o3)C=C2c2ccccc2)cc1 | 99 | 112 | 103 | 105 | + | 114
Cc1cccc(OCC(=O)NCC(=O)N/N=C/c2ccc([N+](=O)[O-])cc2)c1 | 77 | 90 | 83 | 90 | i | 90
N=c1c(C(=O)NCCc2ccccc2)cc2c(=O)n3ccccc3nc2n1CC1CCCO1 (stereo unspecified) | ? | ? | ? | 22*[may fluoresce violet] | i | ?
CC1CCCN(CCOCCOc2ccc(Br)cc2Cl)C1 (stereo unspecified) | 100 | 101 | 99 | 103 | i | 107
O=C(NCCc1ccccn1)c1c(-c2ccccc2)sc2ccccc12 | 99 | 91 | 97 | 94 | i | 97
Nc1nonc1C(=O)NCCNc1ccc([N+](=O)[O-])cc1 | 92 | 90 | 88 | 90 | i | 99
COc1ccc(CCN2C(=O)CC(NNc3ccc([N+](=O)[O-])cc3)C2=O)cc1OC (stereo unspecified) | 103 | 104 | 112 | 90 | + | 94
CCCN(CC(=O)Nc1ccccc1C)C(=O)C1CCCN(C(=O)c2ccc(Cl)cc2)C1 (stereo unspecified) | 106 | 106 | 106 | 100 | + | 104
NC(=O)C(c1ccc(Sc2ccccc2)nn1)c1ccc(Cl)cc1Cl (stereo unspecified) | 93 | 91 | 92 | 97 | i | 101
O=C(NC1CCCC1)c1ccc(Cl)c(S(=O)(=O)N2CCOCC2)c1 | 88 | ? | ? | 56 | i | 636*[may fluoresce violet]
CSCC[C@H](NC(=O)Cc1ccc(Cl)cc1)C(=O)N1CCC2(CC1)NCCc1[nH]cnc12 | 92 | 97 | 95 | 96 | + | 97
CCOC(=O)CC1(NC(=O)c2cc(COc3c(F)cccc3F)on2)CCCCC1 | 98 | 129 | 110 | 106 | i | 114
CSc1cccc(NC(=O)c2ccccn2)c1 | 102 | 105 | 96 | 101 | / | 108
CCN(CC)c1ccc(/C=C(\C#N)C(N)=O)cc1 | / | / | / | / | i | /
Cc1cc(Br)ccc1SCC(=O)OCC(=O)NC1CC1 | 97 | 98 | 97 | 106 | + | 108
CCSc1ccc2cc(OC)ccc2[n+]1CC | 109 | 109 | 108 | 104 | + | 108
O=C(NCCc1ccccn1)c1c(-c2ccsc2)sc2ccccc12 | 108 | 95 | 103 | 105 | + | 100
CC(=O)C1=C(O)C(=O)N(c2ccc(O)cc2)C1c1ccccc1F (stereo unspecified) | 95 | 99 | 98 | 101 | i | 97
COc1cc(NS(=O)(=O)c2ccc(NC(=S)NC(=O)c3ccc(F)cc3)cc2)nc(OC)n1 | 97 | 91 | 95 | 101 | i | 102
O=C(NCC1CC1)c1ccc(Oc2cc(Cl)cc(Cl)c2)o1 | 148 | 70 | 79 | 94 | i | 93
COc1ccc(-c2cc(NC=O)c3ncc(-c4cccc(C(=O)NCCN(C)C)c4)n3c2)cc1 | / | / | / | / | + | /
Cc1ccccc1N/C(=N/S(=O)(=O)c1ccccc1)c1ccc(F)cc1 | 107 | 109 | 110 | 95 | + | 91
COc1cc(/C=C2\N=C(C)OC2=O)cc(Cl)c1OC(C)=O | 110 | 109 | 94 | 110 | i | 110
Cc1onc(-c2c(Cl)cccc2Cl)c1C(=O)NNc1ccccc1 | 113 | 112 | 118 | 106 | i | 114
CCN(CC)CCN1C(=O)c2cccc3cc(N)cc(c23)C1=O | 96 | 108 | 101 | 103 | ? | 106
SMILES | LAP4-GFP MLPCN | CIT2 TOR yeast | AGP1-GFP MLPCN | RPL19A TOR yeast | Myeloid diff 2 | MEP2 TOR yeast
Cc1cc(C)c[n+](-c2nc3ccccc3nc2[N-]S(=O)(=O)c2ccc(Br)s2)c1 | 95 | 104 | 98 | 103 | i | 106
COc1ccccc1OCC(=O)Sc1ccc(C)cc1 | 159* | 93 | 98 | 93 | i | 97
COc1ccccc1CNCC(O)(c1ccc(F)cc1)c1ccc(F)cc1 | 91 | 110 | 104 | 107 | i | 110
Oc1ccc(Oc2ccc(Oc3ccc(O)cc3)cc2)cc1 | 105 | 97 | 97 | 100 | + | 105
COc1ccc(NC(=O)C2COc3ccccc3O2)cc1S(=O)(=O)N1CCOCC1 (stereo unspecified) | 94 | 94 | 97 | 95 | i | 108
Cc1cc(NC(=O)CSCC(=O)Nc2cc(C(F)(F)F)ccc2N2CCCCC2)no1 | / | / | / | / | i | /
COc1ccc(/C=N/Nc2nnc(C)n2N)cc1OC | 96 | 109 | 104 | 102 | i | 108
N=c1n(CCN2CCCCC2)c2ccccc2n1CC(=O)c1cccc([N+](=O)[O-])c1 | 139 | 131 | 119 | 93 | + | 153
CC(NC(=O)c1ccc(S(=O)(=O)NCc2ccco2)cc1)c1ccc(F)cc1 (stereo unspecified) | 106 | 94 | 104 | 96 | i | 103
CCCN1CCc2c(sc(NC(=O)c3ccc(S(=O)(=O)N(C)c4ccccc4)cc3)c2C(N)=O)C1 | 99 | 92 | 97 | 96 | + | 97
CCCCS(=O)(=O)NC1=NCN(CCO)CN1 | 75 | ? | ? | 61 | i | 303*[may fluoresce violet]
O=S(=O)(NC1=NCCCCC1)c1ccc2sc(NS(=O)(=O)c3ccc4ccccc4c3)nc2c1 | 83 | ? | 22 | 41*[may fluoresce violet] | i | 243*[may fluoresce violet]
O=C(Nc1ncn[nH]1)c1ccccc1Br | 88 | ? | ? | 48*[may fluoresce violet] | i | 185*[may fluoresce violet]
O=C(OCc1nnc(-c2ccccc2)o1)c1cc(Cl)ccc1[N+](=O)[O-] | 94 | 85 | 85 | 89 | i | 92
Cn1c(=O)[nH]c(=O)c2c1nc(Br)n2CCCO | 105 | 92 | 100 | 100 | + | 99
Cc1cccc(NC(=O)COc2cccc3c2CCN(C)C3=O)c1C | 99 | 92 | 100 | 94 | i | 91
CCCn1c(=O)[nH]c(=O)c2c1nc(-c1ccc(OC(F)(F)C(F)C(F)(F)F)cc1)n2CCOC (stereo unspecified) | 101 | ? | 60 | 72 | i | 179*[may fluoresce violet]
O=C(C1CCN(S(=O)(=O)c2cccc3nonc23)CC1)N1CCCCC1 | ? | ? | ? | 17*[may fluoresce violet] | i | ?
Cc1oc(-c2ccc(Cl)cc2)nc1CN1CCCC(C(=O)NCc2ccco2)C1 (stereo unspecified) | 103 | 103 | 101 | 104 | + | 105
CCOC(=O)C1(C)CCN1C(=O)c1csnn1 (stereo unspecified) | / | / | / | / | i | /
Cc1ccc(-n2ncc3c(=O)n(Cc4cccnc4)cnc32)cc1 | / | / | / | / | i | /
